# Hit rate of the full screen: of about 69,000 compounds, about 8,600 (12%) showed an effect of 50% or more. The full list was thinned out, with strong results kept by preference.
# Tested on: Plasmodium berghei
# Assay: Screen against P. berghei liver stage (PbLuc), transformed with Luciferase, at 10uM
# Format: functional, HepG2
# Details: tested at 10 uM
row,Compound,INHIBITION [%]
1,Cn1cc(I)c(C(=O)NCCCn2cc(Br)cn2)n1,26.8
2,Cn1cc(CN(Cc2ccccc2)CC(O)c2cccs2)cn1 (stereo not drawn),-58.4
3,CC(=O)N1CCC(C(=O)NCc2cc[nH]n2)(c2ccccc2)CC1,-11.9
4,CCSC1(CNc2ncc(Br)cn2)CCOCC1,66.4
5,CCc1nc(C(=O)N2CCN(C)CC2)nn1-c1ccccc1Cl,34.7
6,COC[C@]1(O)CCN(c2cc(N3CCOCC3)ncn2)CC1(C)C,32.3
7,CC(C)c1noc(CN(Cc2ccccc2)C2CC2)n1,54.5
8,Cn1c(C2CCCN2C(=O)c2cn(CCN)nn2)nc2ccccc21 (stereo not drawn),28
9,O=C(NCCN1CCCCC1)c1ccn(-c2ccc(F)cc2)n1,-2.53
10,Cc1c[nH]c(CN2CCCCC2CCn2cccn2)c(C)c1=O (stereo not drawn),51.8
11,CC(=O)N(Cc1ccoc1)C1CCCCC1,-29.5
12,O=C(NCC1(O)CCc2ccccc2C1)c1cccs1 (stereo not drawn),36.3
13,CCSCc1ccc(C(=O)N2CCCN(CC)CC2)cc1,47
14,CN(C)C(=O)COCC1CN(Cc2ccco2)Cc2ncn(C)c21 (stereo not drawn),39.5
15,CN1CCC(c2cc(C(F)(F)F)n3ccnc3n2)CC1,26.3
16,COc1ccc(OCCNc2cccc(C(=O)N3CCOCC3)c2)cc1,-12.5
17,CN(C)C(=O)NCc1cc2n(n1)CCN(CC1[C@H]3CNC[C@@H]13)C2 (stereo partly drawn),43.5
18,c1cnc(N2CCC(NCc3cnc(C4CCC4)s3)CC2)nc1,-22
19,CCCN1CCC(c2nc3ccc(NCc4ccccc4)cn3n2)CC1,61.1
20,O=C(O)CN1CCC(c2ccccc2)CC1,1.03
21,Fc1ccccc1CN1C[C@H](OCC2CCOCC2)[C@H]2OCCC[C@H]21,-28.8
22,CCN(Cc1ccccc1)C(=O)CCN1C[C@@H](C(=O)O)[C@H](C2CC2)C1,5.78
23,Cc1nc(C2CCCN2C(=O)Cc2cccc(F)c2)nc(O)c1C (stereo not drawn),11.1

row,Compound,INHIBITION [%]
1,O=C(COc1ccccc1)NS(=O)(=O)Cc1ccccc1,11.8
2,O=C(NCc1ccco1)[C@@]12CCO[C@@H]1CCN(CC1CCOCC1)C2,11.4
3,NC(=O)c1csc(N2CCN(C3CCc4ccccc4C3)CC2)n1 (stereo not drawn),47.6
4,CC(=O)NCC1CCCN(Cc2nc(Cc3ccccc3F)no2)C1 (stereo not drawn),20.4
5,CN(C)C(=O)N1C[C@H]2CC[C@@H](C1)N(C(=O)c1c(Cl)cccc1Cl)C2,12.1
6,Cc1cccc(CN2CCC3(CC2)NC(=O)CC3c2ccccc2)n1 (stereo not drawn),37.1
7,COc1ccc(C(=O)N2C[C@@H](C)[C@@](C)(O)C2)cc1N1CCOCC1,-4.92
8,CN(C)C(=O)CO[C@H]1CO[C@@]2(CCN(Cc3ccsc3)C2)C1,24
9,CCCc1noc(C(C)N(CC)Cc2ccco2)n1 (stereo not drawn),-30.5
10,COCCC1COC2(CCN(C(=O)c3ccccc3)CC2)C1 (stereo not drawn),40.4
11,O=C(N1CCCO1)[C@@]12CCO[C@@H]1CCN(Cc1ccccc1)C2,-10.4
12,CC(C)n1ncc2c1NC(=O)CC21C(=O)Nc2c(Cl)cc(Br)cc21 (stereo not drawn),-23.7
13,CCOc1ccc(S(=O)(=O)N(C)Cc2cnn(CC)c2)cc1,55.7
14,NC1(C(=O)NCC2CCCN(Cc3cccc4nonc34)C2)CCC1 (stereo not drawn),62.8
15,N#Cc1ccc(C(=O)NCC2(N3CCOCC3)CCCC2)nc1,10.8
16,CCn1nc(C)cc1C(=O)N1C[C@@H](CN(C)C)[C@@H](CO)C1,38.7
17,CC(C)[C@H](NS(C)(=O)=O)C(=O)NCc1cc(-c2ccco2)nn1C,54.5
18,CCNC(=O)CN1CCN(Cc2nc3c(F)cccc3n2CC)CC1,30.85
19,Nc1nc(N2CCCCCC2)ncc1C(=O)NCc1ccc(F)c(Cl)c1,43.8
20,CC(=O)c1cc(Br)cc(F)c1OCC(=O)NC1CC1,-3.72
21,Cc1cccnc1C(Cc1ccsc1)NCc1cnc(N(C)C)nc1 (stereo not drawn),-2.495
22,Cc1ncsc1CCN(C)C(=O)CN1C(=O)OC[C@@H]1c1ccccc1,66.5
23,OCCN1CCC(Cc2nccs2)CC1,13.955

row,Compound,INHIBITION [%]
1,Cc1noc(C)c1CNC(=O)Nc1ccc(N2CCOC2=O)cc1,13.9
2,COCC1CC2(CCN(C(=O)c3ccco3)CC2)CN1C(C)C (stereo not drawn),17.4
3,O=C(NCc1ccc(Cl)s1)NCc1nnc2n1CCCCC2,-10.6
4,Cc1ncc(C(=O)N2CCCC(Cc3nccs3)C2)cn1 (stereo not drawn),29.3
5,Cc1cc(C2CCCN2C(=O)c2csc(-c3cnn(C)c3)n2)on1 (stereo not drawn),-1.445
6,CS(=O)(=O)NC1CC2(CCN(CC3CC3)CC2)Oc2ccccc21 (stereo not drawn),19.4
7,O=C(CCCOCc1ccccc1)N1CCCC(c2ncc[nH]2)C1 (stereo not drawn),6.11
8,CC(C)NS(=O)(=O)c1cc(C(=O)O)cc(-c2ccccc2F)c1,-108
9,Cn1ccnc1CN1CCOC(C)(C(=O)N2CCOCC2)C1 (stereo not drawn),35.2
10,O=C(CCc1nc2cccnc2[nH]1)Nc1ccc2c(c1)OCC(=O)N2,17.1
11,CNc1nc(CNC(=O)Nc2ccc(OC(C)C)cc2F)cs1,72.3
12,CCc1ccc(C2COCCN2C(=O)Nc2ccc(C#N)cc2)o1 (stereo not drawn),65.3
13,CCC(C)NC(=O)Nc1cccc(OC)c1 (stereo not drawn),-32
14,c1ccc(-c2nc(CN3CCCC(Cn4cncn4)C3)cs2)cc1 (stereo not drawn),-7.35
15,CN(Cc1cccc(C#N)c1)Cc1nc2c(cnn2C)c(=O)[nH]1,44.3
16,Cc1nc(CCN(C)C(=O)CN2C(=O)OC[C@@H]2c2ccccc2)no1,44.3
17,O=C(NCc1ccccc1CN1CCC(O)CC1)Nc1ccncc1,-8.19
18,CN(C)C(=O)N1C[C@H]2CC[C@@H](C1)N(Cc1nnc(-c3ccccc3)o1)C2,-3.73
19,Cc1nnc(SCCCNC(=O)Cc2ccc3c(c2)OCO3)s1,40.9
20,CCOC(=O)CC(C)NC(=O)c1cn(Cc2ccccc2F)nn1 (stereo not drawn),-44.2
21,CCC(=O)N1CCC2(CC1)CC(CC(=O)N(C)C)c1ccc(F)cc12 (stereo not drawn),51.2
22,CCc1noc(CN2CCN(C(=O)COC)CC2)n1,25.6
23,COCCN1CC(c2cc(O)nc(NC(C)C)n2)CC1=O (stereo not drawn),-17.7

row,Compound,INHIBITION [%]
1,N#Cc1cnn(-c2ccc(C(=O)N(C3CCCCC3)C3CC3)cc2)c1N,17.5
2,CC(c1nc(C2CC2)no1)N1CCN(CCc2ccncc2)CC1 (stereo not drawn),-45.9
3,NC(=O)c1ccc(C2CCCN2C(=O)CCn2nnc3ccccc32)s1 (stereo not drawn),7.6
4,Fc1cnc(N2C[C@@H]3COC[C@]3(COc3ccccn3)C2)nc1,43.1
5,CC(C)N1CC2(CCC1=O)CCN(c1ccnc3ccccc13)CC2,20.5
6,O=C(NCc1ccccc1)c1nn(C2CCS(=O)(=O)C2)c2c1CCCC2 (stereo not drawn),20.1
7,Cc1cc(C(=O)N2CC[C@@H]3CN(CCC(C)C)S(=O)(=O)[C@@H]3CC2)no1,6.27
8,Cc1nc(N2CCOCC2)nc2c1CCN(Cc1cccnc1)CC2,4.92
9,c1csc(N2CCCN(c3nccn4cnnc34)CC2)n1,-27.8
10,N#Cc1cccc(C(=O)N2CCC(Nc3cccnn3)CC2)c1,15.5
11,CSCCN1CCC(NC(=O)c2cccc(C3CCCNC3)c2)CC1 (stereo not drawn),50.8
12,COc1ccc(-c2cc(CN)nc3ccnn23)cc1,35.2
13,O=C(NCCc1ccncc1)[C@@H]1CC[C@@H]2[C@@H](CCN2Cc2ccco2)O1,31.7
14,CN(C)C(=O)CN1CCCC1c1cccc(Cc2ccccc2F)n1 (stereo not drawn),42.6
15,CC(O)CN1CCN(C(=O)c2ccc(N(C)C)nn2)CC1 (stereo not drawn),51.2
16,CCCN(Cc1ccc(S(=O)(=O)NC)cc1)Cc1ccccc1OC,38.6
17,c1cnc(NC2COC3(CCN(Cc4ccoc4)CC3)C2)nc1 (stereo not drawn),3.25
18,NC(=O)c1ccc(N2CCCCC2)c(NC(=O)c2cc(Br)ccc2Cl)c1,81.2
19,CCOCCCNC(=O)C(NC(=O)Cc1cccs1)c1ccc(C)cc1 (stereo not drawn),54
20,Cn1ccnc1C1CCN(S(=O)(=O)c2ccc3[nH]c(=O)[nH]c3c2)CC1,62.9
21,CN(C)CC1(O)CCN(C(=O)Cc2ccc3c(c2)CCC3)C1 (stereo not drawn),19.5
22,Cc1ccc([C@H]2CN(C(=O)CC3CCC3)C[C@@H]2N)o1,-92.8
23,COCC1c2nnn(C)c2CCN1C(=O)COc1ccccc1OC (stereo not drawn),53

row,Compound,INHIBITION [%]
1,O=C(CN1CCOCC1)N(c1ccccc1)c1ccccc1,78.8
2,CNC(=O)c1cn[nH]c1C1CCCN1c1nc(C)cc(C)n1 (stereo not drawn),34.1
3,CCCOCC(=O)N1CCc2nc(NC)nc(C(=O)N3CCCC3)c2C1,-5.08
4,Cc1ccc(C)c(CC(=O)NC2CCC(N3C(=O)CCC3=O)CC2)c1 (stereo not drawn),50.1
5,COCC(=O)NCc1nn(CCN2CCCC2)c(=O)c2ccccc12,31.3
6,Cc1ccc(C)c(NC(=O)c2cc(S(=O)(=O)N3CCSCC3)c[nH]2)c1,32
7,CC(C)CCN(C)Cc1nc2c(cnn2C)c(=O)[nH]1,-21.05
8,CC(C)c1nnc(NC(=O)C2CSCN2C(=O)C2CCC2)s1 (stereo not drawn),61.2
9,CC(=O)N1CCCC1c1nccnc1Nc1ncccn1 (stereo not drawn),-107
10,Fc1cnc(N2CCC3(CC2)CC(OCc2cccnc2)CO3)nc1 (stereo not drawn),30.5
11,O=C(NCC1CC1)C1CCC2(CCN(C(=O)c3cccnc3)CC2)O1 (stereo not drawn),6.27
12,CS(=O)(=O)c1cc(Cl)cnc1C1CCN(C(=O)C2CCOCC2)CC1,24.8535
13,O=C(Cn1cnc2ccccc2c1=O)Nc1cc(C2CC2)n[nH]1,89.4
14,CCN(CC(C)C#N)C(=O)CNc1cc(Cl)ccc1C(N)=O (stereo not drawn),17.5
15,CN(C)S(=O)(=O)c1ccc(=O)n(CC2CCCO2)c1 (stereo not drawn),-28.9
16,CCOc1cccc2c1OCC(=O)N(c1ccc(N(C)C)cc1)C2,45.5
17,Cc1nc(C2CN(C)CCO2)cc(N2CCC(CO)CC2)n1 (stereo not drawn),32.8
18,Cn1cccc1C(=O)N1C[C@H]2CN(CC3CC3)C(=O)[C@H]2C1,2.26
19,COCCn1nc(C(=O)N2CCOCC2C)ccc1=O (stereo not drawn),47.6
20,Cc1cccc(CN2CCC(c3csc4nccn34)CC2)n1,15.55
21,CC(C)CNC(=O)[C@H]1CCS(=O)(=O)[C@@H]2CN(Cc3cccnc3)C[C@H]12,12.5

# Source: ChEMBL document CHEMBL4513216, “Probing the Open Global Health Chemical Diversity Library for Multistage-Active Starting Points for Next-Generation Antimalarials” (ACS Infect Dis, 2020)
